CendR NRP1 mod – NRP-1/CendR interaction modulation; 360,000 compounds, 0.85% hits; inhibition, % at 25 µM; FAM-RPARPAR peptide binding to NRP-1, fluorescence polarization;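 active means inhibition or corrected inhibition above about 18%, plus a signal ratio from 0.5 to 1.5, limit read from the data, passing the limit was not always enough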
Target sequence (O14786 whole entry, looked up): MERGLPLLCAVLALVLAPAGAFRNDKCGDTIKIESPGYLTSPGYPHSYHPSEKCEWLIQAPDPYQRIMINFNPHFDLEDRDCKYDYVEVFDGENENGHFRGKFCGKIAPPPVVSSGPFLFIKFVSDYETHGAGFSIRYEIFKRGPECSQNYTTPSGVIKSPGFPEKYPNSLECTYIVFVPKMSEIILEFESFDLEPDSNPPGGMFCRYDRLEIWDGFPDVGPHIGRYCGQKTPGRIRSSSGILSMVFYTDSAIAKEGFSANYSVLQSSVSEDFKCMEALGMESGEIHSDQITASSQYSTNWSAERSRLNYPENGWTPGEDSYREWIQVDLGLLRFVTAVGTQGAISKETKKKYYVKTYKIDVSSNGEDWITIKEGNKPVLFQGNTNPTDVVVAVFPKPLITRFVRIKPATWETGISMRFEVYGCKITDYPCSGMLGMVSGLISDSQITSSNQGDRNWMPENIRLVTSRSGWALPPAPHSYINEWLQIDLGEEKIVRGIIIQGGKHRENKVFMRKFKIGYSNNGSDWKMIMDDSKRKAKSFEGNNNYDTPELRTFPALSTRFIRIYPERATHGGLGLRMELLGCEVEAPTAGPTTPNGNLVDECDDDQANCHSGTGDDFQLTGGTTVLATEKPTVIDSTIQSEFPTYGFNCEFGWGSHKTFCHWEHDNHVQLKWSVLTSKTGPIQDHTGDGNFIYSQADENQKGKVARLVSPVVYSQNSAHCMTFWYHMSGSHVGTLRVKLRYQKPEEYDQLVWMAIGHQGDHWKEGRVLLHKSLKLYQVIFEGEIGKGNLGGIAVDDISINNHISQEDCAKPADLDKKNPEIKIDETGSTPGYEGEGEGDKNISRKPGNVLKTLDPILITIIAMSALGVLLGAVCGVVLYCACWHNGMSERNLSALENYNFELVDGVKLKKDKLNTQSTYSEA
ALR H2O2 inh – inhibitors of human sulfhydryl oxidase ALR. P55789. inhibition, % (no concentration beside the values). 290,000 compounds, 3.8% hits. AID 485317. purified ALR, DTT oxidation, H2O2 HRP-luminol luminescence;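 active means mean replicate inhibition above about 79%, with every replicate also reaching it, limit read from the data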
ERp5 inh – ERp5 (human) disulfide isomerase inhibition; ERp5 insulin aggregation, absorbance 650 nm, 90 min; inhibition, % at 9.99 µM; 350,000 compounds, 0.05% hits;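 active means mean replicate inhibition above about 25%, with every replicate also reaching it, limit read from the data, passing the limit was not always enough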
PDI inh – blocks human protein disulfide isomerase activity. P07237. PDI insulin aggregation turbidity, A650, 90 min. inhibition, % at 10 µM. 350,000 compounds, 0.052% hits;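 active means mean inhibition across replicates of 30% or more, whatever share of single replicates reach that level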
ARNT TACC3 PPI – disrupts binding between human ARNT and TACC3 | Q9Y6A5 | AlphaScreen His-ARNT PAS-B/GST-TACC3 binding, luminescence; TACC3 fragment carries E629A point mutation | inhibition, % at 9.99 µM | 390,000 compounds, 0.66% hits | AID 623870;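 active means mean inhibition of replicates at least 50% and at least half of replicates each reaching 50%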;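 further: 0% = complete ARNT plus TACC3 wells and 100% = ARNT alone without TACC3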
PglD inh – blocks C. jejuni PglD acetyltransferase activity | purified PglD enzyme, DTNB colorimetric CoA detection | inhibition, % at 12.5 µM | 360,000 compounds, 0.098% hits; in the data active means inhibition above about 16%, passing the limit was not always enough
Active calls of the source: *; · = not tested or not shown. The full list was thinned out, with hits kept by preference.

SMILES	CendR NRP1 mod	ALR H2O2 inh	ERp5 inh	PDI inh	ARNT TACC3 PPI	PglD inh
Cc1cccc(S(=O)(=O)N[C@@H]2CC[C@H](CCn3cc(-c4ccccn4)nn3)O[C@@H]2CO)c1	·	·	-1	·	·	4
c1ccc2c(C3=NNC(=NC4CCCCC4)SC3)c[nH]c2c1	-46	15	9	-5	5	·
COc1ccc(NC(=O)N(C)C[C@H]2Oc3ccc(NC(=O)Nc4c(C)noc4C)cc3C(=O)N([C@@H](C)CO)C[C@@H]2C)cc1	·	·	·	·	4	-1
Cc1cc(C)c(S(=O)(=O)Nc2cc(SCC(=O)O)c(O)c3ccccc23)cc1C	·	57	·	·	·	·
COc1ccc(N2CCN(c3ncccc3C#N)CC2)cc1	10	97*	·	5	1	·
CC(C)NC(=O)N(C)C[C@@H]1Oc2c(NS(=O)(=O)c3cn(C)cn3)cccc2C(=O)N([C@H](C)CO)C[C@H]1C	·	·	3	·	0	-1
O=[N+]([O-])c1ccc(Cc2ccncc2)cc1	26*	-9	-5	1	-10	·
C[C@@H]1CN([C@H](C)CO)C(=O)c2cccc(NS(=O)(=O)c3cccs3)c2O[C@H]1CN(C)S(=O)(=O)c1ccccc1	·	·	3	·	1	0
O=C(CN1CCN(c2ccccc2F)CC1)c1ccc(O)c(O)c1	-11	99*	0	3	9	-11
O=S1(=O)NC(C2CC2c2ccccc2)CCO1 (stereo unspecified)	23*	-2	-3	-2	-1	-2
Cc1cc(NC(=O)CCC(=O)N(Cc2ccco2)C2(C(=O)NC3CCCC3)CCCCC2)no1	19*	1	0	4	-1	·
CS(=O)(=O)Nc1ccc2c(c1)[C@H]1C[C@@H](CC(=O)N3CCCCC3)O[C@H](CO)[C@H]1O2	·	·	·	·	-11	1
O=C(Nc1ccccn1)c1nc(-c2ccccc2)n(-c2ccccc2)n1	-2	-3	2	-11	-3	·
C[C@@H]1CCCCO[C@@H](CN(C)S(=O)(=O)c2cccs2)[C@@H](C)CN([C@H](C)CO)C(=O)c2cc(NC(=O)CCCN(C)C)ccc2O1	·	·	-3	·	1	3
CC(C)C[C@H](NC(=O)N1CCn2c1nc1ccccc12)C(=O)N1CCCCC1	-7	0	5	4	2	1
CCOC(=O)c1c(NC(=O)C2C3C=CC(C3)C2C(=O)O)sc2c1CCC(C)C2 (stereo unspecified)	-5	95*	4	2	-12	-2
C[C@@H]1CN([C@H](C)CO)C(=O)c2cc(NS(=O)(=O)c3ccc(Cl)cc3)ccc2O[C@@H](C)CCCCO[C@H]1CN(C)Cc1ccc2c(c1)OCO2	·	·	0	·	9	9
CCOC(=O)c1ccc(NC(=O)CSC(=S)N2CCOCC2)cc1	-3	100*	1	7	-4	·
CO[C@@H]1CN(C)C(=O)c2ccc(NS(=O)(=O)c3cccc(F)c3)cc2OC[C@@H](C)N(C(=O)Cc2cccnc2)C[C@@H]1C	·	·	-2	·	7	-3
O=C(c1cc2ccccc2o1)N1CCN(S(=O)(=O)c2c(F)cccc2F)CC1	33*	-3	0	1	4	-7
c1nc(NCC2CCCO2)c2[nH]cnc2n1 (stereo unspecified)	-6	-11	·	-1	-9	0
COC(=O)c1[nH]c2ccc(C)cc2c1NC(=O)Nc1ccccc1OC	-16	97*	·	-3	-1	-11
O=C(O)c1ccc(S(=O)(=O)NN=Cc2c[nH]c3ccccc23)cc1	-1	·	7	11	·	·
CCOC(=O)c1[nH]c2ccc(F)cc2c1N=C(C)N(CC)CC	-17	80*	·	-2	-3	4
Cc1oc(-c2ccc(Cl)cc2)nc1CS(=O)CC(=O)NCCCN1CC(C)CC(C)C1 (stereo unspecified)	8	13	2	-2	-1	-1
COc1ccc(/C=N/NC(=O)CCn2nc(C)cc2C)cc1O	0	77*	-6	10	3	·
C[C@@H]1CN([C@@H](C)CO)C(=O)c2cc(NC(=O)Nc3ccc(F)cc3)ccc2O[C@@H](C)CCCCO[C@H]1CN(C)Cc1ccc(Cl)c(Cl)c1	·	·	2	·	48*	-7
O=C(Nc1cccc(-c2ccc(N3CCCCC3)nn2)c1)C(F)(F)F	9	92*	5	-5	-11	0
O=C(C1CCCCC1)N1CCCc2ccccc21	10	·	·	1	1	-3

Screens (PubChem)
